# AMA1 RON2 block: disrupts binding of P. falciparum AMA1 to RON2 | Potency, µM (top dose mostly 58.2 µM), for the others: at the highest dose activity change, negative = inhibition, usual class: inhibitors | AID 720542 | AlphaScreen AMA1-biotinylated RON2 peptide binding | actives 0.2% (n = 360,000);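 further: 0% = vehicle wells and -100% = peptide control; nearly all actives have a fitted effect of over 45% in size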
#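 AMA1 (3D7) with his tag at 25 nM final met compounds first, then biotinylated RON2 peptide at 25 nM; detection used donor plus acceptor beads, 10 µg/mL apiece, read by AlphaScreen after 30 min at room temperature.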
# Pf growth 48h: inhibits P. falciparum growth in the first generation, 48 h; Potency, µM (top dose mostly 28.7 µM), for the others: at the highest dose activity change, negative = inhibition, most hits filed as inhibitors; P. falciparum luciferase growth in erythrocytes, 48 h; actives 5.9% (n = 310,000); further: on the % scale 0 is the no-effect control and ±100 the full control effect
#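 Read-out is firefly luciferase luminescence from an integrated reporter in P. falciparum, so falling signal marks reduced parasite growth. Infected erythrocytes were at 2% hematocrit and 0.1% parasitemia (final) in Albumax-supplemented RPMI 1640.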
# Pf growth 96h: inhibits malaria parasite growth, 96 h | P. falciparum luciferase reporter growth, 96 h | Potency, µM (titrated, usually from 28.7 µM), for the others: at the top dose activity change, negative = inhibition, hits mostly inhibitors | actives 6.9% (n = 320,000); further: on the % scale 0 is the no-effect control and ±100 the full control effect
#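 P. falciparum expressing integrated firefly luciferase grown in erythrocytes (2% hematocrit, 0.05% parasitemia final) with compounds for 96 hours at 37 C, 5% CO2. Growth inhibition read as loss of luminescence after adding luciferase detection reagent.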
# SARS PLP yeast: blocks SARS-CoV papain-like protease in a yeast assay. Potency, µM (doses to about 32.9 µM), inactives show at the highest dose activity, positive = growth rescue, most hits filed as activators. actives 0.19% (n = 330,000). S. cerevisiae expressing SARS-CoV PLpro, growth rescue; calls by dose curve; further: 0% is about no effect; nearly all actives have a fitted effect of over 55% in size
# Numbers without * were called inactive; ? = inconclusive; . = no result shown; [ ] = dose if it differs, or a comment. A selection: hits, their analogues and other compounds. The true share with any hit is near 9.4%. Unless noted, the call rests on the fitted dose curve; in most records, active means well fitted curve in the direction sought with a large enough effect; inconclusive means small, poorly fitted or top-dose-only effect, or another doubt; inactive means no such curve, though single readings can be large; an effect the other way counts as inactive or inconclusive. Potency means the concentration at half of the fitted maximal effect.
SMILES,AMA1 RON2 block,Pf growth 48h,Pf growth 96h,SARS PLP yeast
NCCc1c(-c2ccccc2)n(-c2ccccc2)c2ccccc12,?,15µM*,?,-4%
O=C(CNC(=O)c1ccccc1F)N/N=C/c1ccco1,0%,42%,34%,-3%
CC(C)c1nc2oc3c(N(C)CCO)ncnc3c2c2c1CCC2,9%,?,0.83µM*,0%
COc1ccc(CCN2C(=O)CC(NNC(=O)c3ccccc3Br)C2=O)cc1 (stereo unspecified),-16%,15%,26%,?
COc1ccccc1N(C(=O)c1snc(C(N)=O)c1N)C(C(=O)NC1CCCC1)c1ccco1 (stereo unspecified),11%,-17%,14%,5%
CCn1cc(/C=C(\NC(=O)c2ccccc2OC)C(=O)NCCCN2CCOCC2)c2ccccc21,-11%,?,9.3µM*,?
O=C1CSC(c2cn(-c3ccccc3)nc2-c2cccs2)N1CC1CCCO1 (stereo unspecified),-12%,12µM*,8.3µM*,-2%
COc1ccc(OC)c(CC(=O)Nc2ccc3c(c2)CCC3)c1,?,33%,-5%,-3%
CN(C)S(=O)(=O)c1ccc(NC(=O)CSc2nc3ccccc3n2-c2ccccc2)cc1,-17%,5.9µM*,2.3µM*,-3%
Cc1ccc2[nH]c(CCN(C)C)c(CN3CCOCC3)c2c1,2%,13µM*,2.3µM*,-4%
CCN(CC)C(=O)C1CCCN(c2ccc([N+](=O)[O-])cc2/C=N/NC(=O)c2cccc(Br)c2)C1 (stereo unspecified),48%,4.1µM*,2.1µM*,18%
CN(Cc1ccon1)C(=O)c1ccc2nc(Cc3cccc(Cl)c3)oc2c1,0%,0%,13µM*,2%
COc1cccc(-c2cc(C(=O)N/N=C/c3cccc(OC)c3OC)c3ccccc3n2)c1,-2%,.,.,.
Cc1ccc(OCCn2cc(Br)c(=O)[nH]c2=O)cc1,4%,-24%,9.3µM*,-1%
COc1cccc(F)c1C(=O)NC(=O)Nc1ccc2nc(C)oc2c1,-10%,2.1µM*,2.1µM*,0%
O=C(CN1C2CCC1CC(NC(=O)Nc1ccccc1)C2)NCc1ccco1 (stereo unspecified),-2%,-5%,30%,6%
O=C(NCCOc1ccccc1)C1Nc2ccc(OC(F)(F)F)cc2C2C=CCC12 (stereo unspecified),5%,.,.,.
Cc1cc(-c2nn3c(-c4ccccc4)nnc3s2)c2ccccc2n1,-4%,?,26%,-8%
COc1ccc(NC(=S)N2CCC(C(=O)c3ccc(Cl)cc3)CC2)cc1,4%,.,.,.
OC(CNCCc1ccc(Cl)cc1)COc1cc(Cl)ccc1Cl (stereo unspecified),-9%,?,?,-4%
COc1ccc2c(c1)C(=O)N1[C@H]3c4cc(Br)ccc4OC[C@@H]3[C@H](c3ccccc3)[C@]1(C)C(=O)N2,-4%,?,12µM*,-7%
Nc1c(S(=O)(=O)c2cccs2)c2nc3ccccc3nc2n1CCc1ccccc1,.,?,3.3µM*,4%
CSc1ccccc1C(=O)OCC(=O)N1CCCCCC1,7%,.,.,-5%
CCN1CCCC1CNC(=O)CS(=O)(=O)Cc1nc(-c2ccccc2C)oc1C (stereo unspecified),-7%,12µM*,-16%,1%
Cc1nn2c3ccccc3n(CC(=O)c3cccs3)c2nc1=O,6%,26%,-3%,-1%
SMILES,AMA1 RON2 block,Pf growth 48h,Pf growth 96h,SARS PLP yeast
Cc1cc(NC(=O)c2ccc3[nH]c(C)c(C)c3c2)ccn1,-13%,2.6µM*,2.6µM*,2%
O=C(NCc1ccccc1Cl)c1cccc(OC2CCN(C(=O)C3CC3)CC2)c1,3%,0%,8.3µM*,-4%
COc1cccc(NC(=O)CN(C)C(=O)c2cn(-c3ccccc3)nc2-c2cccs2)c1,-4%,?,-26%,-4%
COc1ccc(C2NCCc3c2[nH]c2ccccc32)cc1CSc1nc2ccccc2s1 (stereo unspecified),?,?,?,-28%
NC(N)=NS(=O)(=O)c1ccc(NC(=S)NC(=O)c2sc3ccccc3c2Cl)cc1,20%,21%,5%,9%
Cc1cccn2c(=O)c3cc(C(=O)NCc4ccco4)c(=N)n(C(C)C)c3nc12,-3%,?,.,-3%
CC(=O)c1ccc(N2CCN(CC(O)COC(c3ccccc3)c3ccccc3)CC2)cc1 (stereo unspecified),-20%,?,-7%,4%
O=C(O)c1ccc(Cl)c(S(=O)(=O)N(Cc2ccccc2)c2ccc(Cl)cc2)c1,-7%,-9%,-13%,12%
CCOC(=O)Nc1ccc2c(CN3CCN(S(=O)(=O)c4ccccc4)CC3)cc(=O)oc2c1,4%,9.3µM*,6.6µM*,?
O=C1CC2CCCN2C=C1I (stereo unspecified),-7%,.,.,-6%
C=CCN(c1nc(C)c(Br)c(OC)n1)S(=O)(=O)c1ccc(C)cc1,5%,-13%,?,-3%
Cn1c(-c2ccc3ccccc3n2)[n+](C)c2ccccc21,-13%,?,0.93µM*,0%
Cc1onc(-c2ccccc2)c1CNC(=O)C1COc2ccccc2O1 (stereo unspecified),8%,13µM*,?,0%
CCN(CC)S(=O)(=O)c1cccc(C(=O)OCc2cc(=O)n3nc(C)sc3n2)c1,11%,-24%,5.2µM*,3%
CC(C)NC(=O)CN1C(=O)CSc2ccc(S(=O)(=O)N3CCCC3)cc21,7%,-11%,?,4%
O=C(NCCCN1CCOCC1)Nc1ccc(Cc2ccc(NC(=O)NCCCN3CCOCC3)cc2)cc1,-16%,2.6µM*,1.7µM*,17%
COc1ccc(CN(C(=O)c2oc3ccccc3c2C)C2CCS(=O)(=O)C2)cc1OC (stereo unspecified),-8%,?,7%,2%
O=C(C(=O)N1CCN(c2ccccc2)CC1)c1cn(CC(=O)N2CCCCCC2)c2ccccc12,-8%,9.3µM*,?,?
Cc1cc2ccccc2n1CCNC(=O)c1ccc(S(=O)(=O)N2CCOCC2)cc1,-16%,4.1µM*,0%,2%
COc1cccc(NC(=O)CN(C)CC(=O)NCc2ccc(F)cc2)c1,-5%,.,.,-3%
O=C(Nc1ccccc1)C1CC2CCCC(C1)C2=O (stereo unspecified),5%,10%,3.7µM*,3%
COc1ccccc1N1CCN(C(=O)c2ccc(COc3cccc4c3OC(C)(C)C4)cc2)CC1,-21%,10µM*,?,-8%
CCn1c(O)c(/C(C)=N/N2CCCCC2c2cccnc2)c(=O)[nH]c1=S (stereo unspecified),-17%,?,13µM*,-6%

# Bioassay records from PubChem BioAssay.
